# According to PubChem BioAssay (NCI):
# Compounds without any hit were thinned out: in the full panel of roughly 83,000, 20% have a hit.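 Single-dose data. Exposure time 48 hours. Values below 10 considered active.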 Activity calls are given as the source filed them.
# Tested on: A549/ATCC NSCLC
# Assay: NCI-60 one-dose screen, 48 h (100 = growth as untreated, 0 = no growth, -100 = all killed)
# Details: 10 µM unless noted
# Procedure: Growth inhibition of the A549/ATCC human Non-Small Cell Lung tumor cell line is measured as a screen for anti-cancer activity. Cells are grown in 96 well plates and exposed to the test compound for 48 hours. Compounds are tested at a single concentration, which is 10^-5 M for most compounds. The reported endpoint is percent growth (GI% or GIPRCNT), where numbers from 0 - 100% represent growth inhibition, and numbers from -100% - 0 represent cell death. For example, a value of 40 represents 60% growth inhibition. A value of 0 means no net growth occurred over the course of the experiment. A value of -40 indicates 40% of cells at the beginning of the experiment died by the end of the experiment. A value of -100 means all cells are dead at the end of the experiment.
# NCI-60 Human Tumor Cell Lines Screen was performed using the standard one-dose NCI protocol, which is described in more detail at https://dtp.cancer.gov/discovery_development/nci-60/default.htm.
# Compounds with GIPRCNT values below 10 were considered active. Activity score was based on GIPRCNT using the following formula: […]
# Score is 0 for GIPRCNT values of 100 or above, 50 for GIPRCNT values of 0, and 100 for GIPRCNT values of -100.
row,Compound,growth
1,CCOc1nc(-c2ccccc2)cc2c(O)c(C(=O)O)[nH]c(=O)c12,108% (inactive)
2,O=C(O)c1ccc(NC(=O)c2ccc(-c3cccc([N+](=O)[O-])c3)o2)cc1,101% (inactive)
3,OCC(O)c1nc2ccc3[nH]ncc3c2c2c1CCCC2 (stereo not given),6.34% (active)
4,COc1cc2c(cc1-c1c(C)noc1C)ncc1nc(C3CCC(F)(F)CC3)n([C@H](C)COC(F)F)c12,40% (inactive)
5,O=S(=O)(Nc1ccc(NS(=O)(=O)c2ccccc2)c(Cl)c1)c1ccccc1,101% (inactive)
6,CCOC(=O)c1sc2nc(-c3cccc(O)c3)nc(N3CCOCC3)c2c1C,47.4% (inactive)
7,Cc1cc(C)nc(SC2=C(Nc3ccc(O)cc3)C(=O)N(Cc3ccccc3)C2=O)n1,63% [40 µM] (inactive)
8,Cc1ccc(NS(=O)(=O)c2ccc(-c3cnc(C4CC4)o3)cc2)cc1C,27.1% (inactive)
9,Cn1cc(-c2nonc2-c2cn(C)c3ccc(F)cc23)c2cc(F)ccc21,47.9% (inactive)
10,COc1cc2c(cc1-c1c(C)noc1C)ncc1nc(C3CCOCC3)n([C@H](C)COC(F)F)c12,36.2% (inactive)
11,CCOc1nc(-c2ccccc2)cc2c(O)c(C(=O)N/N=C/c3ccc(O)cc3O)[nH]c(=O)c12,46.2% (inactive)
12,Clc1ccc2c(NCCCCNc3nc(N4CCOCC4)nc4ccccc34)ccnc2c1,14.6% (inactive)
13,Cc1nn(-c2cc(=O)[nH]c3ccc(Cl)cc23)c(N)c1C#N,108% (inactive)
14,COC(=O)c1ccc(Cn2cnc3c(N)ncnc32)cc1,104% (inactive)
15,O=C1NC(=S)NC(=O)C1CC(=O)n1c(-c2ccccc2)nc2ccccc21,97.7% (inactive)
16,CCCCn1c(-c2ccc(C(=O)O/N=C(\N)c3ccc4ccccc4c3)cc2)nc(-c2ccccc2)c1-c1ccccc1,42% (inactive)
17,Cc1cc(C)c2nc3nc(C)cc(C)c3c(N)c2c1,19.9% (inactive)
18,COc1cc(/C=C/c2cc(/C=C/c3ccc(O)c(OC)c3)n(-c3c(C)cccc3C)c(=O)n2)ccc1O,2.96% (active)
19,CN(C)[C@@H]1C(=O)C(C(=O)NCc2nc3[nH]cnc(=S)c3[nH]2)=C(O)[C@@]2(O)C(=O)C3=C(O)c4c(O)cccc4[C@@](C)(O)[C@H]3C[C@@H]12,101% (inactive)
20,c1csc(C2=NN3C(C2)c2ccccc2OC3c2ccncc2)c1 (stereo not given),96.2% (inactive)

row,Compound,growth
1,COc1ccc(Nc2nc(SC)nc(-c3cccc([N+](=O)[O-])c3)c2C#N)cc1,31.4% (inactive)
2,CCN(CC)S(=O)(=O)c1ccc(OC)c(NC(=O)c2[nH]c(C)c3c2CCCCC3=O)c1,45.2% (inactive)
3,C=CC(=O)Nc1cccc(-c2nc(SC)nc(NCCN3CCOCC3)c2C#N)c1,101% (inactive)
4,CC(=O)O[C@H]1[C@@H]2OC(=O)C(CSc3ccccc3)[C@@H]2C[C@H]2O[C@]2(C)CC/C=C(\C)CCC[C@@H]1C (stereo not given in full),21.2% (inactive)
5,COc1cccc(-c2nc3sccn3c2-c2ccnc(NCCCNS(=O)(=O)c3cccc(F)c3)c2)c1,18.1% (inactive)
6,CC1=CC(C)(C)Nc2ccc(Cc3ccc4c(c3)C(C)=CC(C)(C)N4)cc21,78.5% (inactive)
7,Cn1c(O)c(N=NC(=O)c2cc(-c3ccccc3)on2)c2ccccc21,108% (inactive)
8,O=C(Nc1ccc(Cl)cc1)c1cc2cc(F)ccc2cc1O,6.09% (active)
9,O=c1ccccc(-c2ccc(-c3ccco3)cc2)c1O,13.3% (inactive)
10,O=C1/C(=C/c2ccccc2)SC(=S)N1CCc1ccc(O)cc1,93.6% (inactive)
11,COc1cc(-c2nc3cc(Cl)c(Cl)cc3[nH]2)ccc1OCC(=O)N=Nc1c(O)[nH]c2ccccc12,4.16% (active)
12,FC(F)(F)c1ccc(-c2cn3nc(-c4c[nH]c5ccc(Br)cc45)sc3n2)cc1,99% (inactive)
13,CN1CCN(Cc2ccc(NC(=O)c3cncc(C#Cc4cncn5ccnc45)c3)cc2C(F)(F)F)CC1,74% (inactive)
14,O=C1c2c(O)cc(O)cc2-c2c(-c3ccc(O)cc3)oc3cc(O)cc1c23,43.2% (inactive)
15,COc1cccc(-c2nc(SCC(=O)Nc3ccc(C(=O)/C=C/c4ccc(OC)c(OC)c4)cc3)[nH]c(=O)c2C#N)c1,90.6% (inactive)
16,CSc1nc(NCCN2CCOCC2)c(C#N)c(-c2cccc([N+](=O)[O-])c2)n1,99.5% (inactive)
17,CCN1CCN(c2nc(NCCNc3ccnc4cc(Cl)ccc34)c3ccccc3n2)CC1,0.344% (active)
18,O=C(N=Nc1c(O)[nH]c2ccccc12)c1cc(-c2ccccc2)on1,107% (inactive)
19,O=S(=O)(Nc1ccc(Br)c(Cl)c1)c1ccc(-c2cnc(C3CC3)o2)cc1,24.9% (inactive)
20,CC(C)CC1C(=O)N2CCC[C@H]2C2(O)O[C@](NC(=O)C3C=C4c5cccc6[nH]c(Br)c(c56)C[C@H]4N(C)C3)(C(C)C)C(=O)N12 (stereo not given in full),37.9% (inactive)
